Measurements published in PubChem BioAssay (Tox21).
Values joined by “and” are separate entries in the source; they are usually repeats but may differ in a detail not shown here. Equal values may be shown once. Records with an inconclusive call do not appear. Where a call stands in place of a potency, no number is given. A structure can be active in one record and inactive in another. Active and inactive are the calls of the source. Calls come from the whole dose curve; as a rule, active = well fitted curve in the direction sought with a large enough effect in the repeat runs; inconclusive = weak or mixed curves; inactive = no such curve, though single readings can be large; an effect the other way counts as inactive or inconclusive.

Experiments:
[1] = qHTS RealTime-Glo MT Cell Viability Assay in HEK293 cells - 16 hour (AID 1224872); note: nearly all actives have a fitted effect of over 50% in size; note: potency is the fitted concentration of half-maximal effect
How it was run: (§1)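 Homogeneous bioluminescent viability format in HEK293 cells (600 cells/well). Following 5 h at 37 C/5% CO2, 23 nL compound was pintooled; the signal was measured repeatedly during 40 h incubation.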

[2] = qHTS RealTime-Glo MT Cell Viability Assay in HepG2 cells - 8 hour (AID 1224873); note: nearly all actives have a fitted effect of over 55% in size
How it was run: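 HepG2 cells (600/well) mixed with RealTime-Glo MT reagent, settled 5 h at 37 C/5% CO2 before compound addition. Nonlytic NanoLuc luminescence from viable-cell prosubstrate reduction read repeatedly during 40 h treatment at 37 C.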

[3] = qHTS RealTime-Glo MT Cell Viability Assay in HEK293 cells - 40 hour (AID 1224874); details: RealTime-Glo luminescence; max response: stronger effect = lower value; note: nearly all actives have a fitted effect of over 50% in size
How it was run: (§2)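 Real-time viability in HEK293: signal arises when living cells convert a prosubstrate for NanoLuc in the medium, so luminescence tracks viable cell number. Compound (23 nL, DMSO) added 5 h post-seeding; kinetic reads at 0–40 h, 37 C.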

[4] = A CellTox Green Cytotoxicity Assay to monitor cytotoxicity in HepG2 cells - 16 hour (AID 1224876); note: nearly all actives have a fitted effect of over 45% in size; note: potency is the fitted concentration of half-maximal effect
How it was run: (§3)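 Cells and non-lytic dye reagent are dispensed together (600 HepG2 cells/well) and incubated 5 h before DMSO compound transfer. Kinetic fluorescence is then recorded in the same wells during 40 h at 37 C.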

[5] = A CellTox Green Cytotoxicity Assay to monitor cytotoxicity in HepG2 cells - 24 hour (AID 1224878); note: nearly all actives have a fitted effect of over 45% in size; note: potency is the fitted concentration of half-maximal effect
How it was run: as §3

[6] = A CellTox Green Cytotoxicity Assay to monitor cytotoxicity in HepG2 cells - 40 hour (AID 1224879); note: nearly all actives have a fitted effect of over 40% in size; note: potency is the fitted concentration of half-maximal effect
How it was run: as §3

[7] = qHTS RealTime-Glo MT Cell Viability Assay in HEK293 cells - 0 hour (AID 1224880); note: top concentration of the series differs between compounds; nearly all actives have a fitted effect of over 45% in size
How it was run: as §2

[8] = A CellTox Green Cytotoxicity Assay to monitor cytotoxicity in HEK293 cells - 32 hour (AID 1224881); note: nearly all actives have a fitted effect of over 40% in size; note: potency is the fitted concentration of half-maximal effect
How it was run: (§4)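 Cells (HEK293, 600/well) and dye reagent are dispensed together. After 5 h at 37 C, 23 nL compound is pinned in. Plates stay at 37 C for 40 h with fluorescence read at 0h, 8h, 16h, 24h, 32h and 40h.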

[9] = A CellTox Green Cytotoxicity Assay to monitor cytotoxicity in HepG2 cells - 0 hour (AID 1224882); note: nearly all actives have a fitted effect of over 35% in size
How it was run: as §3

[10] = A CellTox Green Cytotoxicity Assay to monitor cytotoxicity in HepG2 cells - 32 hour (AID 1224883); note: nearly all actives have a fitted effect of over 50% in size; note: potency is the fitted concentration of half-maximal effect
How it was run: as §3

[11] = A CellTox Green Cytotoxicity Assay to monitor cytotoxicity in HEK293 cells - 8 hour (AID 1224884); note: nearly all actives have a fitted effect of over 35% in size
How it was run: as §4

[12] = qHTS RealTime-Glo MT Cell Viability Assay in HepG2 cells - 16 hour (AID 1224885); note: nearly all actives have a fitted effect of over 50% in size; note: potency is the fitted concentration of half-maximal effect
How it was run: (§5)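 Cell number in HepG2 cultures estimated from NanoLuc luminescence generated by metabolic reduction of a prosubstrate by living cells. The homogeneous, nonlytic format allowed repeated reads at 0, 8, 16, 24, 32 and 40 h of compound exposure.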

[13] = qHTS RealTime-Glo MT Cell Viability Assay in HEK293 cells - 8 hour (AID 1224887); note: nearly all actives have a fitted effect of over 50% in size; note: potency is the fitted concentration of half-maximal effect
How it was run: as §2

[14] = A CellTox Green Cytotoxicity Assay to monitor cytotoxicity in HEK293 cells - 16 hour (AID 1224888); note: nearly all actives have a fitted effect of over 35% in size
How it was run: as §4

[15] = qHTS RealTime-Glo MT Cell Viability Assay in HepG2 cells - 0 hour (AID 1224889); note: nearly all actives have a fitted effect of over 50% in size
How it was run: as §5

[16] = A CellTox Green Cytotoxicity Assay to monitor cytotoxicity in HepG2 cells - 8 hour (AID 1224890); note: nearly all actives have a fitted effect of over 45% in size
How it was run: as §3

[17] = qHTS assay to identify small molecule antagonists of the estrogen receptor alpha (ER-alpha) signaling pathway using the BG1 cell line in the presence of 0.1 nM 17-beta-estradiol - cell viability counter screen (AID 1259241); note: nearly all actives have a fitted effect of over 40% in size
How it was run: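 In this screen, hormone-deprived VM7Luc4E2 cells were seeded at 4,000 per well, dosed with compound and 0.1 nM estradiol final, and incubated 22 hr at 37C and 5% CO2; fluorogenic live-cell protease signal reported viability.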

[18] = A CellTox Green Cytotoxicity Assay to monitor cytotoxicity in HEK293 cells - 24 hour (AID 1224875)
How it was run: as §4

[19] = qHTS RealTime-Glo MT Cell Viability Assay in HepG2 cells - 32 hour (AID 1224877); note: nearly all actives have a fitted effect of over 55% in size; note: potency is the fitted concentration of half-maximal effect
How it was run: as §5

[20] = qHTS RealTime-Glo MT Cell Viability Assay in HEK293 cells - 24 hour (AID 1224886)
How it was run: as §1

| SMILES | Potency [1] | outcome [2] | max response [3] | Potency [4] | Potency [5] | Potency [6] | Potency [7] | Potency [8] | Potency [9] | Potency [10] | Potency [11] | Potency [12] | Potency [13] | Potency [14] | Potency [15] | Potency [16] | Potency [17] | Potency [18] | Potency [19] | Potency [20] |
| --- | --- | --- | --- | --- | --- | --- | --- | --- | --- | --- | --- | --- | --- | --- | --- | --- | --- | --- | --- | --- |
| Nc1ccc(S(=O)(=O)c2ccc(N)cc2)cc1 | inactive | inactive | 3.77% (inactive) and -13.4% (inactive) and 9.1% (inactive) | inactive | inactive | inactive | inactive | inactive | inactive | inactive | inactive | inactive | inactive | inactive | inactive | inactive | inactive |  |  |  |
| O=NO | inactive | inactive | 1.94% (inactive) and 6.27% (inactive) and -0.835% (inactive) | inactive | inactive | inactive | inactive | inactive | inactive | inactive | inactive | inactive | inactive | inactive | inactive | inactive | inactive | inactive |  |  |
| CCCC(O)C(CC)CO (centres undefined) | inactive | inactive |  | inactive | inactive | inactive | inactive | inactive | inactive | inactive | inactive | inactive | inactive | inactive | inactive | inactive | inactive | inactive | inactive |  |
| Nc1ccc(C(=O)O)cc1 | inactive | inactive | -12% (inactive) and -18.6% (inactive) and -17.3% (inactive) | inactive | inactive | inactive | inactive | inactive | inactive | inactive | inactive | inactive | inactive | inactive | inactive | inactive | inactive |  |  | inactive |
| CCCCOC(=O)CC(CC(=O)OCCCC)(OC(C)=O)C(=O)OCCCC | inactive | inactive | -6.55% (inactive) and -23.8% (inactive) and -22.3% (inactive) | inactive | inactive | inactive | inactive | inactive | inactive | inactive | inactive | inactive | inactive | inactive | inactive | inactive | inactive |  |  |  |
| Cn1c(=O)c2[nH]cnc2n(C)c1=O | inactive | inactive | 0.637% (inactive) and -1.08% (inactive) and -2.33% (inactive) | inactive | inactive | inactive | inactive | inactive | inactive | inactive | inactive | inactive | inactive | inactive | inactive | inactive | inactive |  | inactive | inactive |
| O=C(O)CCCCCCCC(=O)O | inactive | inactive | 2.75% (inactive) and 4.95% (inactive) and 3.91% (inactive) | inactive | inactive | inactive | inactive | inactive | inactive | inactive | inactive | inactive | inactive | inactive | inactive | inactive | inactive |  |  |  |
| Cc1noc(NS(=O)(=O)c2ccc(N)cc2)c1C | inactive | inactive | 3.99% (inactive) and 6.51% (inactive) and 6.27% (inactive) | inactive | inactive | inactive | inactive | inactive | inactive | inactive | inactive | inactive | inactive | inactive | inactive | inactive | inactive | inactive | inactive |  |
| NNC(=O)c1ccncc1 | inactive | inactive | 1.61% (inactive) and 0.145% (inactive) and 4.04% (inactive) | inactive | inactive | inactive | inactive | inactive | inactive | inactive | inactive | inactive | inactive | inactive | inactive | inactive | inactive |  |  |  |
| CC1(C)[C@@H]2CC[C@@]1(C)C(=O)C2 | inactive | inactive | 4.23% (inactive) and 1.62% (inactive) and -1.8% (inactive) | inactive | inactive | inactive | inactive | inactive and 8.49 µM (active) | inactive | inactive | inactive | inactive | inactive | inactive | inactive | inactive | inactive |  | inactive | inactive |
| O=C(O)/C=C\C(=O)O | inactive | inactive |  | inactive | inactive | inactive | inactive | inactive | inactive | inactive | inactive | inactive | inactive | inactive | inactive | inactive |  | inactive | inactive | inactive |
| COc1c2occc2cc2ccc(=O)oc12 | inactive | inactive |  | inactive | inactive | inactive | inactive | inactive | inactive | inactive | inactive | inactive | inactive and 21.9 µM (active) | inactive | inactive | inactive | inactive |  | inactive |  |
| c1ccc2[nH]ccc2c1 | 2.15 µM (active) and inactive | inactive |  | 21.5 µM (active) and inactive | 6.81 µM (active) and inactive | 5.41 µM (active) and inactive | inactive | 6.81 µM (active) and inactive | inactive | 3.83 µM (active) and inactive | inactive | 15.2 µM (active) and inactive | inactive |  | inactive | inactive |  |  | 3.83 µM (active) and inactive |  |
